Structures are written as SMILES. Records with an inconclusive call do not appear. Values without a mark were called inactive. Calls follow the shape of the dose curve; as a rule, active = well fitted activation curve with a large enough effect; inconclusive = small, poorly fitted or top-dose-only effect; inactive = flat fitted curve, though single readings scatter.

The nature of this assay: qHTS for Inhibitors of Cell Surface uPA Generation: FP59 Counterscreen for Cherry-picked Compounds. Also: 0% is about no effect. The note with it: FP59 anthrax toxin cytotoxicity counterscreen, cells; series mostly up to 115 µM; activity (protection from FP59): at the top concentration.
Regarding `CCCOc1ccc(S(=O)(=O)NNC(=O)c2cc3ccccc3o2)cc1`, the “activity (protection from FP59)” value was -0.614%.
On to `COc1ccc(C)cc1NC(=O)NNC(=O)C1CCC(C(C)(C)C)CC1` (configuration not stated), for which the “activity (protection from FP59)” value is 3.33%.
Regarding `O=C(O)c1ccc(-n2nnnc2SCc2cccc(Br)c2)cc1`, the “activity (protection from FP59)” value is -1.51%.
With `CC[C@]1(C(=O)OC)[C@H]2C(=O)N(C)C(=O)[C@H]2[C@H]2CN(C)C(=NC3CCCCC3)N21`, the “activity (protection from FP59)” value is 0.0361%.
Next, `CCCCOc1ccc(S(=O)(=O)N2CCCCC2)cc1`: -0.712%; `Cc1cccc(Nc2ccc(NCc3ccccc3)nn2)c1`: -1.23%; `COc1cccc(C2CC(c3ccc(C)cc3)n3ncnc3N2)c1` (configuration not stated): -0.0008%.
With `Cc1noc(C)c1CSCC(=O)Nc1cc(Cl)ccc1N1CCCCC1`, the “activity (protection from FP59)” value is 7.4%.
For the molecule `Cc1cccc(C)c1NC(=O)c1c(O)c2ccccc2[nH]c1=O`, the “activity (protection from FP59)” value was -0.508%.
In the case of `CCOC(=O)C(CC)n1cnc2c(nnn2-c2ccccc2)c1=O` (configuration not stated), the “activity (protection from FP59)” value is -0.667%.
On to `O=C(C1CCCCN1S(=O)(=O)c1ccc(F)cc1)N1CCN(c2ccccc2F)CC1` (configuration not stated), for which the “activity (protection from FP59)” value is -0.0276%.
For `CC(/C=C1\SC(=S)N(CCCC(=O)Nc2ccc(C(=O)O)cc2)C1=O)=C\c1ccccc1`, the “activity (protection from FP59)” value is -0.862%.
As to `COc1cccc(C(=O)NCC(c2ccco2)N2CCc3ccccc3C2)c1` (configuration not stated), the “activity (protection from FP59)” value was -1.3%.
As for `CS/C(=C\[N+](=O)[O-])Nc1ccccc1`, the “activity (protection from FP59)” value is -1.4%.
The value for `CCOC(=O)N1CCN(c2c(NCCCN3CCCCCC3)c(=O)c2=O)CC1` was -1.45%.
As for `C[C@H]([C@H](O)c1ccccc1)N(C)C(=O)CN`, the “activity (protection from FP59)” value was -0.116%.
As for `CCOc1ccc(C(=O)NCC(=O)N2CCN(C/C=C/c3ccccc3)CC2)cc1OCC`, the “activity (protection from FP59)” value is -1.41%.
Turning to `CCCCN(CC)CCNC(=O)c1cc2cc3ccc(Cl)cc3nc2o1`, the “activity (protection from FP59)” value is -1.38%.
Turning to `CCS(=O)c1scc(-c2ccc(Cl)cc2)c1C#N` (configuration not stated), the “activity (protection from FP59)” value was -1.16%.
For `CC1CCCN(S(=O)(=O)c2cccc([N+](=O)[O-])c2)C1` (configuration not stated), the “activity (protection from FP59)” value is -1.5%.
`CCc1ccc(NC(=O)Cn2cnc([N+](=O)[O-])c2)cc1`: the “activity (protection from FP59)” value is -0.991%.
The value for `C/C(=N\NC(=O)c1ccccc1)c1c(C)[nH]n(-c2ccccc2)c1=O` was -0.532%.

The values above are taken from PubChem BioAssay AID720517 (National Center for Advancing Translational Sciences (NCATS), 2013).
